# Substitutions are numbered along the chain they refer to.
# Columns and labels:
# Assay in all cases: PBM; 200 nM protein, PBS
# Conditions in all cases: dsDNA, one strand shown
# [1] = target: HOXB9 (Homo sapiens, UniProt P17482 171-250, T197M)
# [2] = target: HOXB9 (Homo sapiens, UniProt P17482 171-250)
# [3] = target: HOXA2 (Homo sapiens, UniProt O43364 129-215, R185K)
# [4] = target: HOXB9 (Homo sapiens, UniProt P17482 171-250, R186Q)
# [5] = target: HOXA2 (Homo sapiens, UniProt O43364 129-215, Y150S)
# HOXA2 (Homo sapiens, UniProt O43364 129-215, Y150S), sequence (O43364 129-215 Y150S): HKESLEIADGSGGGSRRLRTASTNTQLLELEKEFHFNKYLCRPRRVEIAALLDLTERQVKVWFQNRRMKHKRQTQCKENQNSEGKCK
# [6] = target: HOXA2 (Homo sapiens, UniProt O43364 129-215)
# HOXA2 (Homo sapiens, UniProt O43364 129-215), sequence (O43364 129-215): as the sequence (O43364 129-215 Y150S) above, with S22Y counted along it
# [7] = target: T1, PAX4 (Homo sapiens, UniProt O43316 9-242, R200K)
# T1 sequence: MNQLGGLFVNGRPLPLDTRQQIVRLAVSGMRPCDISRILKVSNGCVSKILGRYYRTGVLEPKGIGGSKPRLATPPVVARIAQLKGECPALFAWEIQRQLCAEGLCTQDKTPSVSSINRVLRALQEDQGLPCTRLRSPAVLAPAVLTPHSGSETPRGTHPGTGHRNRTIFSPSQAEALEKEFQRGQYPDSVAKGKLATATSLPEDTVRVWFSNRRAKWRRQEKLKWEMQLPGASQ
# [8] = target: T2, PAX4 (Homo sapiens, UniProt O43316 9-242)
# T2 sequence: T1 sequence with K192R
# [9] = target: T3, PAX4 (Homo sapiens, UniProt O43316 9-242, R227W)
# T3 sequence: T1 sequence with K192R, R219W
# [10] = target: VAX1 (Homo sapiens, UniProt Q5SQQ9 86-172)
# VAX1, sequence (Q5SQQ9 86-172): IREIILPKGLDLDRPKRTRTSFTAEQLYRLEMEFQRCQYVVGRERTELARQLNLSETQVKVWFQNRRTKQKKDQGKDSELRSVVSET
# [11] = target: T4, VENTX (Homo sapiens, UniProt O95231 78-163)
# T4 sequence: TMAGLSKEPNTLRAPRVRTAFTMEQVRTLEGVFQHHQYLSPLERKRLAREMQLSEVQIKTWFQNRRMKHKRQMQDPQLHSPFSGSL
# [12] = target: HOXC9 (Homo sapiens, UniProt P31274 178-260, K195R)
# HOXC9 (Homo sapiens, UniProt P31274 178-260, K195R), sequence (P31274 178-260 K195R): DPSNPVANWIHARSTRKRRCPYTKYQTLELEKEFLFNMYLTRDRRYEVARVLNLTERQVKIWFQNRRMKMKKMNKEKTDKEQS
# [13] = target: HOXA7 (Homo sapiens, UniProt P31268 116-202)
# HOXA7 (Homo sapiens, UniProt P31268 116-202), sequence (P31268 116-202): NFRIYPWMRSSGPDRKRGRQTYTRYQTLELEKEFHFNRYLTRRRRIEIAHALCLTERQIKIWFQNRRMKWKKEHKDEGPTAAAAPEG
# [14] = target: HOXA7 (Homo sapiens, UniProt P31268 116-202, W177C)
# HOXA7 (Homo sapiens, UniProt P31268 116-202, W177C), sequence (P31268 116-202 W177C): as the sequence (P31268 116-202) above, with W62C counted along it
# [15] = target: HOXB6 (Homo sapiens, UniProt P17509 132-218)
# HOXB6, sequence (P17509 132-218): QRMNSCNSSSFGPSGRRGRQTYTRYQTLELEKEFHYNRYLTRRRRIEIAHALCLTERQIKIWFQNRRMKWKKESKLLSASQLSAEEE
# [16] = target: HOXC9 (Homo sapiens, UniProt P31274 178-260)
# HOXC9 (Homo sapiens, UniProt P31274 178-260), sequence (P31274 178-260): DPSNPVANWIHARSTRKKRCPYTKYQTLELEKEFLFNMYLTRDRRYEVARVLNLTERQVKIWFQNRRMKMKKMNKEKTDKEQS
# [17] = target: HOXC9 (Homo sapiens, UniProt P31274 178-260, R193K)
# HOXC9 (Homo sapiens, UniProt P31274 178-260, R193K), sequence (P31274 178-260 R193K): as the sequence (P31274 178-260) above, with R16K counted along it
# [18] = target: HOXC9 (Homo sapiens, UniProt P31274 178-260, R222W)
# HOXC9 (Homo sapiens, UniProt P31274 178-260, R222W), sequence (P31274 178-260 R222W): as the sequence (P31274 178-260) above, with R45W counted along it
# HOXA2 (Homo sapiens, UniProt O43364 129-215, R185K), sequence (O43364 129-215 R185K): as the sequence (O43364 129-215 Y150S) above, with S22Y, R57K counted along it
# HOXB9 (Homo sapiens, UniProt P17482 171-250, T197M), sequence (P17482 171-250 T197M): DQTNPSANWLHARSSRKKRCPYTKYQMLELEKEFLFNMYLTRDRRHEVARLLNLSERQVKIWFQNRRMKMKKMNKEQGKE
# HOXB9 (Homo sapiens, UniProt P17482 171-250), sequence (P17482 171-250): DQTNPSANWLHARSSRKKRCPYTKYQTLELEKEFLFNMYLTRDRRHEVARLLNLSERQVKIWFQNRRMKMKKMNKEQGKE
# HOXB9 (Homo sapiens, UniProt P17482 171-250, R186Q), sequence (P17482 171-250 R186Q): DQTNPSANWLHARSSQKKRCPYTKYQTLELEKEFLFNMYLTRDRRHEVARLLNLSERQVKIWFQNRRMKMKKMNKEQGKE
sequence,measurement,setting,value
GAGGGGGC,binding signal,[1],"8.48 upbm affinity estimate (log intensity, higher = more binding, comparable within an allelic series)"
same,binding signal,[2],"8.37 upbm affinity estimate (log intensity, higher = more binding, comparable within an allelic series)"
same,binding signal,[3],"10.1 upbm affinity estimate (log intensity, higher = more binding, comparable within an allelic series)"
same,binding signal,[4],"8.62 upbm affinity estimate (log intensity, higher = more binding, comparable within an allelic series)"
same,binding signal,[5],"10.2 upbm affinity estimate (log intensity, higher = more binding, comparable within an allelic series)"
same,binding signal,[6],"7.38 upbm affinity estimate (log intensity, higher = more binding, comparable within an allelic series)"
AATTAAGA,binding signal,[7],"11.6 upbm affinity estimate (log intensity, higher = more binding, comparable within an allelic series)"
same,binding signal,[8],"12.2 upbm affinity estimate (log intensity, higher = more binding, comparable within an allelic series)"
same,binding signal,[9],"10.8 upbm affinity estimate (log intensity, higher = more binding, comparable within an allelic series)"
AATTAGCC,binding signal,[7],"11.5 upbm affinity estimate (log intensity, higher = more binding, comparable within an allelic series)"
same,binding signal,[8],"12.1 upbm affinity estimate (log intensity, higher = more binding, comparable within an allelic series)"
same,binding signal,[10],"12.7 upbm affinity estimate (log intensity, higher = more binding, comparable within an allelic series)"
same,binding signal,[9],"10.6 upbm affinity estimate (log intensity, higher = more binding, comparable within an allelic series)"
GCCAATTA,binding signal,[11],"12.5 upbm affinity estimate (log intensity, higher = more binding, comparable within an allelic series)"
same,binding signal,[10],"12.8 upbm affinity estimate (log intensity, higher = more binding, comparable within an allelic series)"
CAATTATA,binding signal,[1],"10.1 upbm affinity estimate (log intensity, higher = more binding, comparable within an allelic series)"
same,binding signal,[12],"12.5 upbm affinity estimate (log intensity, higher = more binding, comparable within an allelic series)"
same,binding signal,[13],"11.4 upbm affinity estimate (log intensity, higher = more binding, comparable within an allelic series)"
same,binding signal,[14],"8.95 upbm affinity estimate (log intensity, higher = more binding, comparable within an allelic series)"
same,binding signal,[15],"11.9 upbm affinity estimate (log intensity, higher = more binding, comparable within an allelic series)"
AATTAACT,binding signal,[13],"11.2 upbm affinity estimate (log intensity, higher = more binding, comparable within an allelic series)"
same,binding signal,[7],"11.7 upbm affinity estimate (log intensity, higher = more binding, comparable within an allelic series)"
same,binding signal,[8],"12.3 upbm affinity estimate (log intensity, higher = more binding, comparable within an allelic series)"
same,binding signal,[9],"10.9 upbm affinity estimate (log intensity, higher = more binding, comparable within an allelic series)"
same,binding signal,[14],"8.89 upbm affinity estimate (log intensity, higher = more binding, comparable within an allelic series)"
same,binding signal,[15],"11.6 upbm affinity estimate (log intensity, higher = more binding, comparable within an allelic series)"
CAATTACA,binding signal,[15],"11.4 upbm affinity estimate (log intensity, higher = more binding, comparable within an allelic series)"
CCCAGGCG,binding signal,[12],"9.48 upbm affinity estimate (log intensity, higher = more binding, comparable within an allelic series)"
same,binding signal,[16],"9.7 upbm affinity estimate (log intensity, higher = more binding, comparable within an allelic series)"
same,binding signal,[17],"9.62 upbm affinity estimate (log intensity, higher = more binding, comparable within an allelic series)"
same,binding signal,[3],"10.1 upbm affinity estimate (log intensity, higher = more binding, comparable within an allelic series)"
same,binding signal,[18],"9.63 upbm affinity estimate (log intensity, higher = more binding, comparable within an allelic series)"
same,binding signal,[5],"10.5 upbm affinity estimate (log intensity, higher = more binding, comparable within an allelic series)"
same,binding signal,[6],"7.13 upbm affinity estimate (log intensity, higher = more binding, comparable within an allelic series)"
AATTAGCG,binding signal,[11],"12.3 upbm affinity estimate (log intensity, higher = more binding, comparable within an allelic series)"
same,binding signal,[7],"11.8 upbm affinity estimate (log intensity, higher = more binding, comparable within an allelic series)"
same,binding signal,[8],"12.4 upbm affinity estimate (log intensity, higher = more binding, comparable within an allelic series)"
same,binding signal,[10],"12.6 upbm affinity estimate (log intensity, higher = more binding, comparable within an allelic series)"
same,binding signal,[9],"11 upbm affinity estimate (log intensity, higher = more binding, comparable within an allelic series)"
CCTTCGAG,binding signal,[1],"8.5 upbm affinity estimate (log intensity, higher = more binding, comparable within an allelic series)"
same,binding signal,[2],"8.46 upbm affinity estimate (log intensity, higher = more binding, comparable within an allelic series)"
same,binding signal,[4],"8.5 upbm affinity estimate (log intensity, higher = more binding, comparable within an allelic series)"
CCAATTAG,binding signal,[11],"13.1 upbm affinity estimate (log intensity, higher = more binding, comparable within an allelic series)"
same,binding signal,[7],"11.7 upbm affinity estimate (log intensity, higher = more binding, comparable within an allelic series)"
same,binding signal,[8],"12.2 upbm affinity estimate (log intensity, higher = more binding, comparable within an allelic series)"
same,binding signal,[3],"13.3 upbm affinity estimate (log intensity, higher = more binding, comparable within an allelic series)"
same,binding signal,[10],"13.1 upbm affinity estimate (log intensity, higher = more binding, comparable within an allelic series)"
same,binding signal,[9],"10.8 upbm affinity estimate (log intensity, higher = more binding, comparable within an allelic series)"
same,binding signal,[5],"10.8 upbm affinity estimate (log intensity, higher = more binding, comparable within an allelic series)"
same,binding signal,[6],"12.1 upbm affinity estimate (log intensity, higher = more binding, comparable within an allelic series)"
AATTAGTG,binding signal,[11],"12.3 upbm affinity estimate (log intensity, higher = more binding, comparable within an allelic series)"
same,binding signal,[7],"11.8 upbm affinity estimate (log intensity, higher = more binding, comparable within an allelic series)"
same,binding signal,[8],"12.4 upbm affinity estimate (log intensity, higher = more binding, comparable within an allelic series)"
same,binding signal,[3],"13.1 upbm affinity estimate (log intensity, higher = more binding, comparable within an allelic series)"
same,binding signal,[10],"12.8 upbm affinity estimate (log intensity, higher = more binding, comparable within an allelic series)"
same,binding signal,[9],"11.1 upbm affinity estimate (log intensity, higher = more binding, comparable within an allelic series)"
same,binding signal,[5],"10.8 upbm affinity estimate (log intensity, higher = more binding, comparable within an allelic series)"
same,binding signal,[6],"12.2 upbm affinity estimate (log intensity, higher = more binding, comparable within an allelic series)"
ATTAATGC,binding signal,[13],"11 upbm affinity estimate (log intensity, higher = more binding, comparable within an allelic series)"
same,binding signal,[7],"11.7 upbm affinity estimate (log intensity, higher = more binding, comparable within an allelic series)"
same,binding signal,[8],"12.1 upbm affinity estimate (log intensity, higher = more binding, comparable within an allelic series)"
same,binding signal,[9],"10.9 upbm affinity estimate (log intensity, higher = more binding, comparable within an allelic series)"
same,binding signal,[14],"8.84 upbm affinity estimate (log intensity, higher = more binding, comparable within an allelic series)"
AATTAACG,binding signal,[7],"11.6 upbm affinity estimate (log intensity, higher = more binding, comparable within an allelic series)"
same,binding signal,[8],"12.2 upbm affinity estimate (log intensity, higher = more binding, comparable within an allelic series)"
same,binding signal,[9],"10.9 upbm affinity estimate (log intensity, higher = more binding, comparable within an allelic series)"
